These results are taken from PubChem BioAssay.

In experiment [1] the target is Sentrin-specific protease 8 (Homo sapiens) (UniProt Q96LD8). The experiment in a line: human SENP8 peptidase blockers, hit retest – biochemical, luminescence, single concentration, confirmation (AID 488912;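 active means mean inhibition across replicates above about 50%, limit read from the data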). As to conditions: Recombinant SENP8, Z-RLRGG-aminoluciferin luminescence, 60 min; at 12.5 µM; hits give high values.
Experiment [2] deals with Sentrin-specific protease 6 (Homo sapiens) (UniProt Q9GZR1). As to the kind of experiment: inhibition of human SENP6 catalytic domain – biochemical, luminescence, single concentration, confirmation (AID 488915). Conditions: recombinant SENP6, Z-RLRGG-aminoluciferin luminescence; at 12.5 µM; hits give high values.
Experiment [3] addresses Sentrin-specific protease 7 (Homo sapiens) (UniProt Q9BQF6). As to the kind of experiment: human SENP7 peptidase blockers, hit retest – biochemical, luminescence, single concentration, confirmation (AID 488917). As to conditions: recombinant SENP7, Z-RLRGG-aminoluciferin luminescence, 40 min; at 12.5 µM; hits give high values.
In the next experiment the target is Caspase-3 (Homo sapiens) (UniProt P42574). As to the kind of experiment: human caspase-3 activity blockade, out-of-family – biochemical, single concentration, selectivity assay for SENP inhibitor project, confirmation (AID 488918;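 active means mean inhibition above about 50%, limit read from the data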;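 further: plate controls were enzyme with DMSO for no effect and wells without caspase-3 for full effect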). Conditions: purified caspase-3, Z-DEVD-aminoluciferin luminescence, 60 min; at 12.5 µM; hits give high values.
The nature of experiment [4]: Ultra-Glo luciferase signal interference – biochemical, single concentration, SENP8 reaction pre-completed, artefact control for SENP inhibitor project, confirmation (AID 488919;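 active means mean inhibition above about 50% when retested at one dose, limit read from the data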;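 further: plate controls were DMSO wells with completed reaction for no effect and substrate without enzyme for full effect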). Conditions: Pre-incubated SENP8/Z-RLRGG-aminoluciferin, luciferase luminescence interference; at 12.5 µM; hits give high values.

The structures appear in SMILES notation. The list shows a part of the results. The source made the active and inactive calls.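 How the source made its calls, unless noted: active means mean inhibition above about 50% in the one-dose retest (limit read from the data); inactive means the rest.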

Sentrin-specific protease 7 (Homo sapiens), sequence (Q9BQF6 706-1050 limits assumed): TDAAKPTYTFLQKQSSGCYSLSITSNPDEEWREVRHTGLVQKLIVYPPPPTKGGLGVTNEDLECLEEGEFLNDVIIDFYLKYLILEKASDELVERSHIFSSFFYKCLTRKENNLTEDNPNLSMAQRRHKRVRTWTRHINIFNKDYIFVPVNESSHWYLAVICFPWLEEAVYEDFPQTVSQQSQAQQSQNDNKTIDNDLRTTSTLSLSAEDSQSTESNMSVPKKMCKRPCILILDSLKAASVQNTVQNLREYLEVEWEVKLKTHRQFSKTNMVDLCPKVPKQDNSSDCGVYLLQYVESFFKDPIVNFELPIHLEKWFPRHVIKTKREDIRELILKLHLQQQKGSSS
Caspase-3 (Homo sapiens), sequence (P42574 28-227 limits assumed): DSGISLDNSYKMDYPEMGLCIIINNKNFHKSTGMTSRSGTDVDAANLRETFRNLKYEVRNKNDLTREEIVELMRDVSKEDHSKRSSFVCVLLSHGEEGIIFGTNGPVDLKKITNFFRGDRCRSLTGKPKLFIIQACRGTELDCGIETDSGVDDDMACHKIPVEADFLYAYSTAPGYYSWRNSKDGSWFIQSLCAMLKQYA
Sentrin-specific protease 6 (Homo sapiens), sequence (Q9GZR1 628-1112 limits assumed): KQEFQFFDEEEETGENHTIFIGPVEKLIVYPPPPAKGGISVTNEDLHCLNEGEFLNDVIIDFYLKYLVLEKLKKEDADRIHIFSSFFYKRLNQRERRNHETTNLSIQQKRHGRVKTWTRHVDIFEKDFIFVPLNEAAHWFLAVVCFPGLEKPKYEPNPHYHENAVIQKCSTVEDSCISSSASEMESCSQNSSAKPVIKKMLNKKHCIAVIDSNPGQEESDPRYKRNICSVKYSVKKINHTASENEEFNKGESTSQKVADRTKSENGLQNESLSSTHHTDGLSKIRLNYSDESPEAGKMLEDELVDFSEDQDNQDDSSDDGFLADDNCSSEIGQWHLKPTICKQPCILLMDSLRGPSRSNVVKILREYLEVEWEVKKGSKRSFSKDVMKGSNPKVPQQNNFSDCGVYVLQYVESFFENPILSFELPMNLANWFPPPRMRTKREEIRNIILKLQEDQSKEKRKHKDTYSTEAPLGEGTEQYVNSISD
Sentrin-specific protease 8 (Homo sapiens), sequence (Q96LD8 whole entry, looked up, the tested form may be a part): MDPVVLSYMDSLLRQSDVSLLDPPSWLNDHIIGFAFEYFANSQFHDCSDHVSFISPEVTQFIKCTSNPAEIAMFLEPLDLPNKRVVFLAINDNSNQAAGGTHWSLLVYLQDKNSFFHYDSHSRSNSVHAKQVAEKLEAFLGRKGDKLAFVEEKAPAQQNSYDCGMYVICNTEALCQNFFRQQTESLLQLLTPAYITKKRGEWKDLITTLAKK

On to `C/C(=N\NC(=O)c1ccc(C)cc1)C1C(=O)c2ccccc2C1=O`, for which the inhibition was 92.6% (active) in experiment [1]; 93.5% (active) in experiment [2]; 100% (active) in experiment [3]; 92.7% (active) with Caspase-3 (Homo sapiens); 94.1% (active) in experiment [4].

On to `CCCCCc1ccc(-c2ccc(C(=O)O)cc2)nc1`, for which the inhibition in experiment [1] is -2.1% (inactive); in experiment [2], 54.7% (active); in experiment [3] it was 76.9% (active); in the experiment with Caspase-3 (Homo sapiens), 9.2% (inactive); in experiment [4] it was 63.9% (active).

As to `O=c1c2c(nc3cc(-c4cccc(Cl)c4)[nH]n13)CCCC2`, the inhibition was -9.4% (inactive) in experiment [1]; 0% (inactive) in experiment [2]; 21.5% (inactive) in experiment [3]; 41.6% (inactive) in the experiment with Caspase-3 (Homo sapiens); -4.6% (inactive) in experiment [4].

`Cc1cc(C(=O)N/N=C/c2ccc(N3CCOCC3)cc2)c(C)o1`: the inhibition is 86.9% (active) in experiment [1]; 86.6% (active) in experiment [2]; 98.6% (active) in experiment [3]; 95.4% (active) in the experiment with Caspase-3 (Homo sapiens); 49.9% (inactive) in experiment [4].

Take `O=C1/C(=C/c2cccs2)CCC1C1CCCC1` (stereo not given): the inhibition in experiment [1] was 50.9% (active); in experiment [2], 52.1% (active); in experiment [3] it was 50.7% (active); with Caspase-3 (Homo sapiens), 60.9% (active); in experiment [4], 36.6% (inactive).

Regarding `COc1ccc(C(=O)Nc2ccc(F)cc2F)cc1`, the inhibition in experiment [1] was -4.2% (inactive); in experiment [2] it was 60.2% (active); in experiment [3], 87.6% (active); with Caspase-3 (Homo sapiens), 87.1% (active); in experiment [4], 67.9% (active).

Consider `c1csc(-c2nc(-c3ccncc3)no2)c1`, for which the inhibition in experiment [1] was 19.7% (inactive); in experiment [2] it was 47.2% (inactive); in experiment [3], 83.4% (active); in the experiment with Caspase-3 (Homo sapiens), 80.4% (active); in experiment [4] it was 42.1% (inactive).

Regarding `Cc1[nH]n(C(N)=S)c(=O)c1N=Nc1ccc(Cl)cc1Cl`, the inhibition was 81.4% (active) in experiment [1]; 89.8% (active) in experiment [2]; 93.3% (active) in experiment [3]; 85.3% (active) with Caspase-3 (Homo sapiens); 38.9% (inactive) in experiment [4].

For `N/C(=N\OC(=O)c1ccc2c(c1)OCO2)c1ccc(Br)cc1`, the inhibition was -7.4% (inactive) in experiment [1]; 15.2% (inactive) in experiment [2]; 11.9% (inactive) in experiment [3]; 17.8% (inactive) with Caspase-3 (Homo sapiens); 3.3% (inactive) in experiment [4].

The inhibition is the drop in the measured response relative to a control, in per cent.
